The results in this text go back to PubChem BioAssay (Tox21).

Where “and” joins values, the source holds several entries; their conditions need not be identical. Equal entries are not always repeated. Records with an inconclusive call do not appear. A call without a number means that no potency is given here. Calls of active or inactive are those of the source. Calls come from the whole dose curve.
Potency is the fitted concentration of half-maximal effect.

A short description of the assay: qHTS assay for small molecules that induce genotoxicity in human embryonic kidney cells expressing luciferase-tagged ATAD5 - cell viability (AID 651634). Note: nearly all actives have a fitted effect of over 25% in size. Particulars: HEK293T ATAD5-luc cells viability, CellTiter-Fluor, 15.5 h; series mostly up to 83.3 µM; activity, negative = cytotoxicity: at the top concentration. The text has this:
National Center for Advancing Translational Sciences [NCATS]
NIH Chemical Genomics Center [NCGC]
U.S. Environmental Protection Agency [EPA]
National Institutes of Environmental Health Sciences [NIEHS]
National Toxicology Program [NTP]
U.S. Food and Drug Administration [FDA]
Enhanced Level of Genome Instability Gene 1 (ELG1; human ATAD5) protein levels increase in response to various types of DNA damage. Using a luciferase reporter-gene tagged with ElG1, a cell-based assay [developed by Kyungjae Myung, NHGRI, NIH] was used to measure the induction of ATAD5 in human embryonic kidney cells (HEK293T). So, increase in luciferase activity can be used to identify the compounds that cause genetic stress. In addition to genotoxicity, these cells were also used to test for cytotoxicity by measuring the protease activity within live cells.
Tox21 Assay Protocol Summary:
For cytotoxicity screening, 2,000 cells in 5 uL/well were dispensed into white, solid-bottom 1536-well plates using a Multidrop Combi (Thermo Scientific) dispenser. Following transfer of 23 nL compound or DMSO vehicle by a pin tool, the plates were incubated 15.5 hr at 37C and 5% CO2. 1 ul CellTiter-Fluor reagent (Promega, Madison, WI) was then added to each plate and following 30 min incubation at 37C, fluorescence intensity was quantified on a ViewLux CCD-based plate reader.
Regarding `CO[Si](CCCNCCN)(OC)OC`, the Potency entry is “inactive”.

Regarding `c1cnc2c(c1)ccc1cccnc12`, the Potency is 6.92 µM (active) and 3.86 µM (active) and 7.7 µM (active). Still for that read-out and setting: the entry for `Nc1cccc(C(F)(F)F)c1` is “inactive”; for `CS(=O)(=O)c1ccc(Cl)cc1` it is “inactive”; for `CC(=O)c1nccs1` it is “inactive”.

Regarding `COc1ccc(N)c(OC)c1`, the Potency entry was “inactive”. Still for that read-out and setting: the entry for `CN=C(NC#N)NCCSCc1nc[nH]c1C` is “inactive”. The same measure, in the same setting: the result for `O=C(Cl)c1ccc(C(=O)Cl)cc1` reads “inactive”. Same read-out and setting: the entry for `COC(=O)OC` is “inactive”. On to `CCCOC(=O)NCCCN(C)C`, for which the Potency result was “inactive”. On the same count and under the same terms, the entry for `CC(C=O)Cc1ccc(C(C)(C)C)cc1` (stereo not given) is “inactive”; for `CCCCCCCCC(=O)O` it is “inactive”; for `CCCCC(=O)O` it is “inactive”.

`C=C(C)CC(C)(C)C`: the Potency result was “inactive”. As for `O=C(c1ccccc1)c1ccc(O)c(O)c1O`, the “activity, negative = cytotoxicity” value is -27.9% (inactive).

Turning to `COc1c2ccoc2cc2oc(=O)ccc12`, the Potency entry is “inactive”. The same measure, in the same setting: the entry for `C=CC(=O)NCOCCCC` is “inactive”. Still for that read-out and setting: the result for `Cc1ccc([N+](=O)[O-])cc1N` reads “inactive”; that for `CC(C)c1ccc(C(C)C)cc1`, “inactive”. Regarding `O=C1C(N(CO)C(=O)NCO)N(CO)C(=O)N1CO` (stereo not given), the Potency result was “inactive”. Still for that read-out and setting: the result for `CN1CCCC1=O` reads “inactive”; that for `CCCCCCCC(=O)O`, “inactive”.

Regarding `COc1ccc([C@@H]2CC(=O)c3c(O)cc(O[C@@H]4O[C@H](CO[C@@H]5O[C@@H](C)[C@H](O)[C@@H](O)[C@H]5O)[C@@H](O)[C@H](O)[C@H]4O)cc3O2)cc1OC`, the “activity, negative = cytotoxicity” value was 14.9% (inactive). Turning to `CCn1cc(C(=O)O)c(=O)c2cc3c(cc21)OCO3`, the Potency entry was “inactive”. On the same count and under the same terms, the entry for `CC(C)(C)NC[C@H](O)COc1nsnc1N1CCOCC1` is “inactive”. Turning to `O=Cc1ccc(CO)o1`, the Potency result was “inactive”. Still for that read-out and setting: the entry for `Cc1nnc(NS(=O)(=O)c2ccc(N)cc2)s1` is “inactive”; for `Cc1cc(C)c(O)c(C)c1` it is “inactive”. The same measure, in the same setting: the entry for `C=CC(C)(C)C` is “inactive”. On the same count and under the same terms, the entry for `Cc1ccccc1Cl` is “inactive”; for `OCCOCCOCCOCCOCCO` it is “inactive”; for `Brc1ccc(Oc2ccc(Br)cc2)cc1` it is “inactive”.

`Nc1cccc(N)n1`: the Potency entry is “inactive”. The same measure, in the same setting: the entry for `C[Si](C)(C)N[Si](C)(C)C` is “inactive”; for `NC(=O)c1ncn([C@@H]2O[C@H](CO)[C@@H](O)[C@H]2O)n1` it is “inactive”; for `Cc1ccccc1C=O` it is “inactive”. Still for that read-out and setting: the entry for `OC[C@H]1O[C@@H](Oc2ccc(O)cc2)[C@H](O)[C@@H](O)[C@@H]1O` is “inactive”; for `CCCCCCC(=O)O` it is “inactive”; for `OCc1ccc(Cl)cc1Cl` it is “inactive”. The same measure, in the same setting: the entry for `CCCCCCCCCCCCCC(=O)O` is “inactive”.
